# The panel holds about 83,000 compounds, 20% with a hit somewhere; the sample as a whole holds those more often.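 Interpretation: 100, growth as untreated; towards 0, rising growth inhibition; 0, no net growth; 0 to -100, cell death. Compounds scoring below 10 were considered active.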 A number with no mark means an inactive call. Active and inactive are the calls of the source.
# System: NCI-H23 lung
# Assay: NCI-60 one-dose screen, 48 h (100 = growth as untreated, 0 = no growth, -100 = all killed)
# Details: 10 µM unless noted
row,Structure (SMILES),growth
1,COc1ccc(-c2nc(SCC(C)C)nc(N/N=C\c3cccc([N+](=O)[O-])c3)c2C#N)cc1,46.4%
2,Cc1cc(F)cc(NS(=O)(=O)c2ccc(-c3cnc(C4CC4)o3)cc2)c1,19.8%
3,C/C(=N\NC(=O)CSc1nc2sc3c(c2c(=O)n1-c1ccccc1)CCC(C)C3)c1ccc(Cl)cc1 (stereo not drawn),28.2%
4,COc1ccc(NC(=O)[C@H](C)N)cc1C(=O)Nc1cccc(-c2cc(=O)c3c(OC)c(OC)c(OC)cc3o2)c1,64.4%
5,CC[C@H](C)[C@H]1NC(=O)[C@@H]([C@H](O)C(C)C)NC(=O)[C@@H](C)N(C)C(=O)[C@H](C)N(C)C(=O)[C@H](CC(C)C)NC(=O)[C@H](CC(C)C)N(C)C(=O)[C@H](C)N(C)C1=O,-2.85% (active)
6,IP(CCCSc1n(Cc2ccc3ccccc3c2)c(-c2ccccc2)c(-c2ccccc2)[n+]1Cc1ccc2ccccc2c1)(c1ccccc1)(c1ccccc1)c1ccccc1,26.3%
7,N/C(=N\OC(=O)CSc1nc2ccccc2s1)c1ccc(Cl)cc1,97.7%
8,CC(=O)NC(C)(C)C(=O)N[C@@H](C)C(=O)NC(C)(C)C(=O)N[C@@H](C)C(=O)NC(C)(C)C(=O)N[C@@H](C)C(=O)N[C@@H](CCC(N)=O)C(=O)NC(C)(C)C(=O)N[C@H](C(=O)NC(C)(C)C(=O)NCC(=O)N[C@@H](CC(C)C)C(=O)NC(C)(C)C(=O)N1CCC[C@H]1C(=O)N[C@H](C(=O)NC(C)(C)C(=O)NC(C)(C)C(=O)N[C@@H](CCC(N)=O)C(=O)N[C@@H](CCC(N)=O)C(=O)N[C@H](CO)CC1CCCCC1)C(C)C)C(C)C,21.6% [5 µM]

# — PubChem BioAssay (NCI)
